# PubChem BioAssay
# For some assays here: Entries with a potency or affinity are not part of this list. Calls of active or inactive are those of the source. Unless noted, the rule behind the calls is not given here.
# What was measured:
# [1] = antimalarial activity against Dd2 strain (AID 2302;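 active = growth inhibition above 50% at the single 2 µM test dose, taken to imply half-maximal potency below 2 µM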;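 note: 0% = DMSO untreated growth and 100% = chloroquine plus artemisinin killed control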); settings: P. falciparum Dd2 in RBCs, LDH growth readout, 72 h; at 2 µM; stronger effect = higher value
# [2] = human hepatoma cell viability loss – ATP luminescence, cytotoxicity control for P. falciparum antimalarial project, primary screen (AID 2303;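 active = inhibition above 50%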;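 note: 0% = DMSO wells and 100% = digitonin-killed cells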); settings: HepG2 viability, 24-48 h, at 10 µM, stronger effect = higher value
# [3] = target: L-lactate dehydrogenase (Plasmodium falciparum (isolate CDC / Honduras)) (UniProt Q27743); experiment: PfLDH activity inhibition – cell lysate, 3D7 strain, counter-screen for P. falciparum growth inhibition project (AID 2304);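 note: 0% = vehicle and 100% = reference inhibitor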; settings: P. falciparum 3D7 crude extract, LDH APAD/NBT absorbance; at 2 µM; stronger effect = higher value
# [4] = inhibition of 3D7 malaria parasite growth – strain 3D7 (AID 2306);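 note: 0% = DMSO wells and 100% = chloroquine plus artemisinin control wells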; settings: P. falciparum 3D7 erythrocytic growth, LDH absorbance, 72 h; at 2 µM; stronger effect = higher value
# [5] = target: Calcium-dependent protein kinase 1 (Plasmodium falciparum (isolate 3D7)) (UniProt P62344); experiment: PfCDPK1 kinase inhibitors, biochemical, TCAMS library (AID 1159585; cut-off not given, nearly all actives have IC50 up to about 0.98 µM;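 note: inhibitors leave more ATP so luminescence rises with inhibition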); settings: recombinant PfCDPK1, Kinase-Glo ATP depletion luminescence
# [6] = target: Plasmodium falciparum protein kinase 6 (PK6, PF3D7_1337100) (UniProt Q8IDW1); experiment: PfPK6 kinase inhibitors, biochemical, TCAMS library (AID 1159586); settings: recombinant PfPK6, Kinase-Glo ATP depletion luminescence
# [7] = target: Protein kinase 7 (PK7), Plasmodium falciparum 3D7 (PF3D7_0213400) (UniProt Q7YTF7); experiment: inhibition of Plasmodium PK7 catalytic activity – biochemical, TCAMS antimalarial set, Kinase-Glo luminescence (AID 1159587); settings: recombinant PfPK7, Kinase-Glo ATP depletion luminescence
# [8] = target: Calcium-dependent protein kinase 4 (Plasmodium falciparum (isolate 3D7)) (UniProt Q8IBS5); experiment: PfCDPK4 kinase inhibitors, biochemical, TCAMS library (AID 1159588; cut-off not given, nearly all actives have IC50 up to about 0.91 µM); settings: recombinant PfCDPK4, Kinase-Glo ATP depletion luminescence
# Calcium-dependent protein kinase 4 (Plasmodium falciparum (isolate 3D7)), sequence (Q8IBS5 whole entry, looked up): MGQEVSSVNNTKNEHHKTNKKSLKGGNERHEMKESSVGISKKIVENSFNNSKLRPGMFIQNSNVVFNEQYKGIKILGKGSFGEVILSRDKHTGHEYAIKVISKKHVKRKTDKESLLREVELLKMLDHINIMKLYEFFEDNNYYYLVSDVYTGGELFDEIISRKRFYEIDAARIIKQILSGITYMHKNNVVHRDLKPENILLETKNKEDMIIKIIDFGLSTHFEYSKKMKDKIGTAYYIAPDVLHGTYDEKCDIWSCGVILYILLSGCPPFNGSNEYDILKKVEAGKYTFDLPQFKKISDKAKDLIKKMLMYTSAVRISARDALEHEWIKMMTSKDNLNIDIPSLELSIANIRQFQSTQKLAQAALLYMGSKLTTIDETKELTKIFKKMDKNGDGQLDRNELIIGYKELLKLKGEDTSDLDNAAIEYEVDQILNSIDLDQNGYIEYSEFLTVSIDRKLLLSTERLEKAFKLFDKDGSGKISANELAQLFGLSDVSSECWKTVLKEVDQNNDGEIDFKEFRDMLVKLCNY
# Calcium-dependent protein kinase 1 (Plasmodium falciparum (isolate 3D7)), sequence (P62344 whole entry, looked up): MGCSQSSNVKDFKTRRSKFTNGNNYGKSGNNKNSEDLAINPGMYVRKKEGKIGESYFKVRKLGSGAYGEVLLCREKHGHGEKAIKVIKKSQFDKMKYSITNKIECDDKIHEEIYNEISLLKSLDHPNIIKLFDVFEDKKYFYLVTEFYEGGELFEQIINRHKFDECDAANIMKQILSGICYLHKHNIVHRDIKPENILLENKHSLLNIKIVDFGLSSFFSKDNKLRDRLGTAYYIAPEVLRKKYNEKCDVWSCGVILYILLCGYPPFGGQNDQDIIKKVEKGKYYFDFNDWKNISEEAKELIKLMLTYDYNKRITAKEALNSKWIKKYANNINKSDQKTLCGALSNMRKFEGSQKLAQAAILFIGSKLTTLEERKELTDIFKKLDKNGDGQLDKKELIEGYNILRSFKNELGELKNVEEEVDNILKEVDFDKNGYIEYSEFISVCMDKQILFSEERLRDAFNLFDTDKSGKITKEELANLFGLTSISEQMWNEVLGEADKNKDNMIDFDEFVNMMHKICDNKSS
# Plasmodium falciparum protein kinase 6 (PK6, PF3D7_1337100), sequence (Q8IDW1 1-305): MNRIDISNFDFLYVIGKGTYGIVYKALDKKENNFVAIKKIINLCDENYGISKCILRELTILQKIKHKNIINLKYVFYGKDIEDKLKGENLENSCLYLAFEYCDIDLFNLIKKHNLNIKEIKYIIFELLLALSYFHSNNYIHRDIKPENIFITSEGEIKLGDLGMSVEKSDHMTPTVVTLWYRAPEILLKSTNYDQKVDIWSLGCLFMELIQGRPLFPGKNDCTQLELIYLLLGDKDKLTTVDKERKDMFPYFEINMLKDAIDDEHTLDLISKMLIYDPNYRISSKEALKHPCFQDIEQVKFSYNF
# L-lactate dehydrogenase (Plasmodium falciparum (isolate CDC / Honduras)), sequence (Q27743 whole entry, looked up): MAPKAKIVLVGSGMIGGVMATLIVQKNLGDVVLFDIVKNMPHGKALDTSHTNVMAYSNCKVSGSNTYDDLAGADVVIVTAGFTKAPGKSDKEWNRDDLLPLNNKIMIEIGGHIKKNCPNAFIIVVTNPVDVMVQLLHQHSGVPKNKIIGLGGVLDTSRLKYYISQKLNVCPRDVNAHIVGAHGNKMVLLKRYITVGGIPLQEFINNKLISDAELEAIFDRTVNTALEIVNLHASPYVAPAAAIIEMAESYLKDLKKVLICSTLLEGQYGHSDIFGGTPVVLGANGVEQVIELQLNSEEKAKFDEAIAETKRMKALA
# Protein kinase 7 (PK7), Plasmodium falciparum 3D7 (PF3D7_0213400), sequence (Q7YTF7 1-343): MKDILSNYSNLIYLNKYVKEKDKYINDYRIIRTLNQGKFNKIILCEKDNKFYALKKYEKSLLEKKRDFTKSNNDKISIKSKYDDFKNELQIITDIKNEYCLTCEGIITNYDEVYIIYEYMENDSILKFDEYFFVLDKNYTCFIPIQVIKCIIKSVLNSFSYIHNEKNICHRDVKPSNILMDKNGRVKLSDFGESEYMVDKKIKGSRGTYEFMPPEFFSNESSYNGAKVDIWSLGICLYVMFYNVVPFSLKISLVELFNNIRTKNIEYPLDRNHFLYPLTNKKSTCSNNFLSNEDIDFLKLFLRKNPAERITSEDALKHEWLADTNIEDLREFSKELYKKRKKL
Compound,growth inhibition [1],inhibition [2],inhibition [3],growth inhibition [4],outcome [5],outcome [6],outcome [7],outcome [8]
COc1ccc2nccc([C@@H](O)CN3CCC(NCCOc4cccc(F)c4F)CC3)c2c1,85% (active),9% (inactive),3% (inactive),102% (active),inactive,inactive,inactive,inactive
CN1CCC(N(Cc2ccc(-c3ccc(C(F)(F)F)cc3)cc2)C(=O)Cn2cc(Cc3cnn(C)c3)c(=O)nc2SCc2cccc(F)c2F)CC1,91% (active),68% (active),7% (inactive),88% (active),inactive,inactive,inactive,inactive
CC[C@H](C)CNC(=O)c1ccnc(-c2ccc(CNCCCc3ccccc3)cc2)c1,84% (active),17% (inactive),-4% (inactive),101% (active),inactive,inactive,inactive,inactive
CCN(CC)CCNc1ccnc2[nH]c3ccc(I)cc3c12,95% (active),14% (inactive),-1% (inactive),100% (active),inactive,inactive,inactive,inactive
CCCc1cc(Cc2cnc(N)nc2N)cc(CCC)c1O,5% (inactive),64% (active),2% (inactive),96% (active),inactive,inactive,inactive,inactive
c1ccc(-n2cncn2)cc1,96% (active),0% (inactive),6% (inactive),93% (active),inactive,inactive,inactive,inactive
CCN(CC)CCN(Cc1ccc(-c2ccc(C(F)(F)F)cc2)cc1)C(=O)Cn1c(CCc2cccc(F)c2F)nc(=O)c2ccc(F)cc21,41% (inactive),14% (inactive),3% (inactive),98% (active),inactive,inactive,inactive,inactive
CC(=O)N(Cc1ccc(CC(C)NCCc2cccc(Cl)c2)cc1)Cc1ccc(CC(C)NCCc2cccc(Cl)c2)cc1 (stereo not given),94% (active),98% (active),-4% (inactive),101% (active),inactive,inactive,inactive,inactive
CCCCN(CCCC)CCCCNc1c2ccc(Cl)cc2nc2ccc(OC)cc12,96% (active),68% (active),2% (inactive),101% (active),inactive,inactive,inactive,inactive
C#CCOc1ccc2ccccc2c1CNCCCCCCNCc1c(OCC#C)ccc2ccccc12,98% (active),100% (active),-3% (inactive),100% (active),inactive,inactive,inactive,inactive
CC(CNC1CCN(CCn2c(=O)ccc3ccc(F)cc32)CC1)c1ccccc1 (stereo not given),4% (inactive),-12% (inactive),-1% (inactive),85% (active),inactive,inactive,inactive,inactive
COc1ccc(S(=O)(=O)N2CCC(NS(=O)(=O)c3ccc(F)cc3)CC2)cc1,-3% (inactive),3% (inactive),0% (inactive),80% (active),inactive,inactive,inactive,inactive
COc1cc2nccc(Nc3ccc4c(cnn4Cc4ccccc4F)c3)c2cc1OC,91% (active),55% (active),-8% (inactive),101% (active),inactive,inactive,inactive,inactive
O=c1cc(NCCC(CNCc2cc3ccccc3o2)NCc2cc(Br)cc(Br)c2)[nH]c2ccccc12 (stereo not given),94% (active),6% (inactive),2% (inactive),100% (active),inactive,inactive,inactive,inactive
CCc1ccc(C2CCN(CCCCNC(=O)c3ccc(NC(=O)c4ccc(Cl)cc4)cc3)CC2)c(OCC(=O)OC)c1,12% (inactive),32% (inactive),6% (inactive),95% (active),inactive,inactive,inactive,inactive
O=C(CCCc1ccccc1)Nc1cccc(N2CCC(N3CCN(c4ccccc4O)CC3)CC2)c1,41% (inactive),31% (inactive),-1% (inactive),98% (active),inactive,inactive,inactive,inactive
N#Cc1ccc(N2CCN(Cc3cccc(-c4cccc(-c5nc6ccc(C(F)(F)F)cc6[nH]5)c4)c3)CC2)nc1,50% (active),15% (inactive),6% (inactive),99% (active),inactive,inactive,inactive,inactive
COc1ccc(-c2cc3ncn(CC(=O)N4CCN(c5cccc(OC)c5)CC4)c(=O)c3s2)cc1,26% (inactive),49% (inactive),-7% (inactive),84% (active),inactive,inactive,inactive,inactive
CCCCn1c(Sc2ccc(C#N)c([N+](=O)[O-])c2)nnc1-c1ccc(OC)cc1,61% (active),12% (inactive),0% (inactive),93% (active),inactive,inactive,inactive,inactive
CCN(CCCN1CCCCC1)c1cc(C)nc(Nc2ccc(C)c(Br)c2)n1,98% (active),42% (inactive),-8% (inactive),102% (active),inactive,inactive,inactive,inactive

Compound,growth inhibition [1],inhibition [2],inhibition [3],growth inhibition [4],outcome [5],outcome [6],outcome [7],outcome [8]
CC(C)CNCc1cccc(-c2ccc(CNc3ccc4ncccc4c3)cc2)c1,32% (inactive),13% (inactive),-3% (inactive),94% (active),inactive,inactive,inactive,inactive
Cc1ccc(NC(=O)Nc2ccc(I)c(OCCN(C)C)c2)cc1Cl,22% (inactive),11% (inactive),-4% (inactive),98% (active),inactive,inactive,inactive,inactive
CCc1cccc(C)c1-n1nc(-c2cc(C(C)(C)C)oc2C)cc1N,95% (active),4% (inactive),5% (inactive),95% (active),inactive,inactive,inactive,inactive
CCCCCCCCCCNCC(O)c1ccc(O)c(C(=O)OC)c1 (stereo not given),97% (active),3% (inactive),-7% (inactive),97% (active),inactive,inactive,inactive,inactive
Cc1nc(NCCc2cnc[nH]2)cc(NCc2ccccc2)n1,5% (inactive),5% (inactive),-2% (inactive),100% (active),inactive,inactive,inactive,inactive
CCCCc1cc(=O)oc2cc(C)cc(OCc3ccccc3F)c12,78% (active),8% (inactive),-1% (inactive),92% (active),inactive,inactive,inactive,inactive
c1ccc(Oc2ccc(Nc3nc(NCCc4cnc[nH]4)nc(NC4CCCC4)n3)cc2)cc1,23% (inactive),-5% (inactive),6% (inactive),97% (active),inactive,inactive,inactive,inactive
COC(=O)c1ccc2[nH]cc(C3CCN(CCC4CCN(C(=O)/C=C/c5ccc(Cl)c(Cl)c5)CC4)CC3)c2c1,59% (active),24% (inactive),1% (inactive),97% (active),inactive,inactive,inactive,inactive
Cc1ccc(C)c(S(=O)(=O)NCC2CCN(Cc3ccc(O)cc3)CC2)c1,57% (active),16% (inactive),-6% (inactive),87% (active),inactive,inactive,inactive,inactive
Oc1cccc(Nc2ccnc3cc(-c4cc5ccccc5o4)ccc23)c1,71% (active),9% (inactive),-1% (inactive),102% (active),inactive,inactive,inactive,inactive
COc1ccc(C2(CNCC(O)c3cccc([N+](=O)[O-])c3)CCCCC2)cc1OC (stereo not given),85% (active),-2% (inactive),3% (inactive),95% (active),inactive,inactive,inactive,inactive
CC(C)(Cc1ccc(Cl)cc1)NCCCCCCNCCc1ccc(O)c(O)c1,-7% (inactive),45% (inactive),-8% (inactive),90% (active),inactive,inactive,inactive,inactive
O=C(/C=C/c1ccc(Cl)c(Cl)c1)NCCCCCCN1CCN(C(=O)Nc2cc(F)cc(F)c2)CC1,-1% (inactive),23% (inactive),-1% (inactive),86% (active),inactive,inactive,inactive,inactive
CCc1c(C)nc(-n2nc(C)cc2NC(=O)CC(c2ccccc2)c2ccccc2)[nH]c1=O,98% (active),41% (inactive),-3% (inactive),97% (active),inactive,inactive,inactive,inactive
Oc1ccc2ncnc(Nc3ccc(OCc4cccc(F)c4)c(Cl)c3)c2c1,30% (inactive),24% (inactive),2% (inactive),100% (active),inactive,inactive,inactive,inactive
O=C(Nc1ccc(Oc2ccccc2)cc1)N[C@H]1CCN(Cc2ccc(OCCCN3CCCCC3)cc2)C1,6% (inactive),13% (inactive),-6% (inactive),103% (active),inactive,inactive,inactive,inactive
CO/C(=C\C=C\c1cc2cc(Cl)c(Cl)cc2[nH]1)C(=O)NCCCN1CCN(c2cccc(CCO)c2)CC1,32% (inactive),61% (active),-1% (inactive),101% (active),inactive,inactive,inactive,inactive
Cc1ccc(F)cc1-c1cc(N2CCCN(C(=O)c3ccc(Br)o3)CC2)ncn1,91% (active),0% (inactive),0% (inactive),94% (active),inactive,inactive,inactive,inactive
COc1cc(CNCCCNc2cc(=O)c3ccccc3[nH]2)c2c(c1)C(C)CN2C(=O)OC(C)(C)C (stereo not given),87% (active),-5% (inactive),2% (inactive),96% (active),inactive,inactive,inactive,inactive
CCCCCCN1CCN(Cc2cccc(NC(=O)c3cc4ccccc4o3)c2)CC1,83% (active),20% (inactive),3% (inactive),93% (active),inactive,inactive,inactive,inactive
